# HSP90 refold inh: HSP90 refolding inhibition in rabbit reticulocyte lysate | actives 0.91% (n = 290,000) | inhibition, % at 5.6 µM | AID 1789 | luciferase refolding luminescence, 3 h;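 active = inhibition above the screen-wide mean plus 3 SD, computed separately per campaign, cut at about 16% in these data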;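 also: 0% = DMSO wells and 100% = 60 µM geldanamycin wells; inhibitors lower the luminescence because luciferase stays unfolded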
# MPTP inh: inhibitors of mitochondrial permeability transition pore; isolated mouse mitochondria, Ca2+ swelling absorbance, 30 min; inhibition, % at 10 µM; actives 1.4% (n = 360,000); AID 602449;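 active = inhibition of 50% or more, scaled per plate between neutral and stimulator controls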;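 also: 0% = DMSO wells given calcium and 100% = 1 mM EGTA wells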
# Platelet DG rel: modulates dense granule release in human platelets; human platelet-rich plasma, SFLLRN dense granule ATP release, luminescence; inhibition, %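 (compounds screened at 7.5 µM in platelet-rich plasma)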; actives 0.22% (n = 300,000); AID 1663;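 active = mean replicate score, as percent of positive control, at or above 50; inconclusive = mean below 50 but at least one replicate at or above 50; inactive = mean and every replicate below 50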
# dFosB act-1: mouse delta FosB homodimer activation | P13346 | purified delta FosB, TAMRA-CDK5 oligo fluorescence polarization; percent of positive-control signal above neutral wells | activation, % at 25 µM | actives 0.99% (n = 340,000) | AID 493131;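 active = mean activation above about 17%, with every replicate also reaching it, limit read from the data, passing the limit was not always enough; inconclusive = only one of the two conditions met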
# Target sequence (P13346 whole entry, looked up): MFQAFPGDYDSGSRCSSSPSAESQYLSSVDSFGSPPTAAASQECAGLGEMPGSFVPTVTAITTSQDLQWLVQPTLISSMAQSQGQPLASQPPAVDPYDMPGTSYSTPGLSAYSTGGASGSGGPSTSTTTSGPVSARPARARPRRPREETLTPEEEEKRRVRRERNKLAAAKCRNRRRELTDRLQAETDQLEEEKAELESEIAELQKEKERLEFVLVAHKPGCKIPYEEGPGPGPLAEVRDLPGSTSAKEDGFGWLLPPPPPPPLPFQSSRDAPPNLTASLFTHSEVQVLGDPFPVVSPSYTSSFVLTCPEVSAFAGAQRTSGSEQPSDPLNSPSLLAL
# HSF1 inh: HSF1 inhibition; activity change, negative = inhibition, % at 7.5 µM (by protocol); NIH3T3-HGL HSE-luciferase, MG132-induced, luminescence 8 h; active compounds read low; actives 0.77% (n = 300,000);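 active = more than half of replicate wells show activity change below -50%, luminescence cut by over half; inconclusive = some wells, but at most half, below -50%; inactive = no replicate well below -50%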;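 also: luciferase reports HSF-1 transcriptional activity via heat shock element; 0% = median of DMSO wells and -100% = zero luminescence signal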
# HSF1 activator: increases HSF-1 driven luciferase reporter signal; actives 1.7% (n = 300,000); NIH3T3-HGL HSF-1 luciferase reporter, MG132, 8 h; 100% = twice DMSO control signal; activation, % at 9 µM;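 active = mean replicate activation of at least 50% with a set share of replicates each reaching 50%; inconclusive = only one of those two conditions met; inactive = mean below 50% and too few replicates reaching it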;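 also: 0% = median of the neutral control wells and 100% = twice that signal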
# dFosB act-2: delta FosB (mouse) homodimer activation; 2,400 tested, under 10 active; purified delta FosB, TAMRA-CDK5 oligo fluorescence polarization; normalised: neutral wells 0, positive control 100; AID 588690; shares compounds with dFosB act-1; activation, % at 24.9 µM;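 active = highest replicate activation at or above 34% and every replicate reaching that threshold; inconclusive = meets only one of the two criteria; inactive = meets neither criterion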;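 also: higher polarization means more probe DNA bound by delta FosB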
# Numbers without * were called inactive; ? = inconclusive; · = not tested or not shown. Rows were chosen to be rich in hits. Some 4.9% of all compounds tested hit in one or more screens of this group.
SMILES,HSP90 refold inh,MPTP inh,Platelet DG rel,dFosB act-1,HSF1 inh,HSF1 activator,dFosB act-2
NS(=O)(=O)c1ccc(NC(=O)c2ccc(CSc3ccccc3)o2)cc1,0,2,-9,34*,3,-7,-8
Cn1c(=O)cc(OCCCC(=O)Nc2ccc3c(c2)OCCO3)c2ccccc21,-2,2,1,44*,2,14,2
COc1ccc(N2c3ccccc3CN(Cc3ccccc3)CC2Cc2cc(OC)c(OC)c(OC)c2)cc1 (configuration not stated),·,0,·,·,·,·,·
O=C(COC(=O)/C=C/c1cccc(Cl)c1Cl)Nc1ccc2[nH]c(=O)[nH]c2c1,·,-1,·,35*,·,·,3
NS(=O)(=O)c1ccc(CNC(=O)c2cc(-c3cccnc3)nc3ccc(Br)cc23)cc1,-3,0,-10,-9,1,2,·
COc1cc(Cl)ccc1OCc1cc(C(=O)N2CCCC(OC)C2)no1 (configuration not stated),7,0,32,-5,21,3,·
Cc1ccc(/C=C/C(=O)Nc2ccc(S(=O)(=O)Nc3onc(C)c3C)cc2)cc1,3,2,-1,2,-10,-9,·
COc1ccc(Br)cc1-c1noc(-c2ccccc2)n1,-2,5,8,27*,13,23,?
COc1ccccc1Cn1c(=S)[nH]c2cc(C(=O)N3CCCC(C)C3)ccc2c1=O (configuration not stated),·,1,·,·,·,·,·
O=C(/C=C/c1ccccc1[N+](=O)[O-])Nc1ccc(S(=O)(=O)Nc2ncccn2)cc1,2,0,-4,-8,0,-6,·
O=C(CCNC(=O)Cn1ccc2ccccc2c1=O)NCCc1ccc(Cl)cc1,3,1,-13,33*,2,13,-7
O=C(Nc1cccc(NC(=O)c2ccc(Br)o2)n1)c1ccc(Br)o1,-5,-1,-6,34*,3,0,1
Cn1c(SCC(=O)NC2CCCC2)nnc1-c1ccccn1,0,-1,-2,5,-7,10,·
CCc1cc2c(SCC(=O)c3ccc(C)cc3)ncnc2s1,0,36,2,-4,-3,-3,·
Cc1c(NC(=O)C(C)OC(=O)c2cc(Cl)ccc2O)c(=O)n(-c2ccccc2)n1C (configuration not stated),0,0,27,-1,-3,-3,·
COCCn1c(N)c(N(Cc2ccccc2)C(=O)c2ccc(-c3ccc(Cl)cc3)o2)c(=O)[nH]c1=O,·,-1,5,23*,-2,-13,1
CCCSc1nsc(NC(=O)CC)n1,9,0,4,-10,8,27,·
CS(=O)(=O)NNC(=O)c1csc(Cc2c(Cl)sc3ccc(Cl)cc23)n1,2,0,1,36*,-9,10,-1
Cc1c(-c2ccc(Br)cc2)[n+](=O)c2c(n1[O-])CCCC2,-1,-1,3,-4,-8,-13,·
COc1ccc(NC(=O)C2CCN(c3nc(-c4ccc(OC)cc4)no3)CC2)cc1,0,-2,-1,29*,-9,-17,-6
COc1ccc(CCNC(=O)[C@H](C)N2C(=O)N3CCc4c([nH]c5ccccc45)[C@@]3(C)C2=O)cc1,-3,0,2,-3,9,7,·
O=c1[nH]c(/C=C/c2cccc3ccccc23)nc2ccccc12,4,0,4,25*,36,35,-2
COc1ccc(Cl)cc1NC(=O)c1[nH]c(C)c(C(C)=O)c1C,-7,0,-6,36*,-10,-15,4
CCCCn1c(N)c(N(CC(C)C)C(=O)C2CCN(S(=O)(=O)c3ccccc3)CC2)c(=O)[nH]c1=O,·,-2,-5,55*,-22,-37,4
O=C(Cc1sc(-c2ccccc2Cl)nc1-c1ccccc1)Nc1ccc(F)cc1,4,2,-8,25*,-9,-9,-1
SMILES,HSP90 refold inh,MPTP inh,Platelet DG rel,dFosB act-1,HSF1 inh,HSF1 activator,dFosB act-2
O=C(CCn1c(=S)[nH]c2ccccc2c1=O)Nc1cccc(Cl)c1,0,-1,2,47*,-3,16,3
CCOc1ccc2nc(NC(=O)c3ccc(OC)c(S(=O)(=O)N4CCOCC4)c3)sc2c1,-2,3,1,26*,-2,-7,5
Cc1cc(C)c(OCC(=O)N2CC=C(c3ccccc3)CC2)c(C)c1,2,-1,-6,-14,7,-18,·
Cc1ccc(N2C(=O)N(CC(=O)NCc3ccc(Cl)cc3)C(=O)C2C)cc1 (configuration not stated),-1,-1,1,-10,-1,-1,·
NC(=O)c1cccc(-c2ccnc3c2CC(C(=O)NCc2ccccc2)O3)c1 (configuration not stated),·,-1,·,·,·,·,·
CCOC(=O)N1CCN(C2=Nc3cccc4cccc2c34)CC1,0,0,-3,22*,12,14,0
CCn1c(SCC(=O)c2ccc(Cl)cc2)nnc1-c1cccs1,2,-1,-2,3,6,-7,·
CC1=C/C(=N\NC(=S)Nc2cccnc2)CC(C)(C)C1,1,-4,-2,2,4,27,·
Cc1ccccc1Nc1c(F)c(F)c(F)c(F)c1C(=O)O,3,1,5,-6,-3,-6,·
CC(C)(C)OC(=O)COc1ccc(/C=N/NC(=O)CN2CCCCC2)cc1,6,0,3,-16,8,4,·
CCOC(=O)Nc1ccc2c(COC(=O)CN(C)S(=O)(=O)c3ccc(C)cc3)cc(=O)oc2c1,·,1,11,36*,0,1,7
N#CCCn1cc(/C=N/O)c(-c2ccccc2)n1,5,-2,·,5,·,·,·
O=[N+]([O-])c1ccccc1/C=C/C=N/n1c(-c2cc(-c3ccccc3)n[nH]2)n[nH]c1=S,-2,6,-3,54*,0,0,2
Cc1cc(C)c(CSc2ncc(-c3ccc([N+](=O)[O-])cc3)[nH]2)c(C)c1,0,14,0,1,8,17,·

# Screens deposited in PubChem by several laboratories.
